Assay outcomes: PubChem BioAssay, National Center for Advancing Translational Sciences (NCATS)
ALOX12 inh: blocks human arachidonate 12S-lipoxygenase; purified 12hLO, xylenol orange hydroperoxide absorbance; Potency, µM (top dose mostly 108 µM), inactives show top-dose activity change, negative = inhibition, usual class: inhibitors; 580,000 compounds, 1.1% hits; further: potency means the concentration at half of the fitted maximal effect
Target sequence (P18054 whole entry, looked up): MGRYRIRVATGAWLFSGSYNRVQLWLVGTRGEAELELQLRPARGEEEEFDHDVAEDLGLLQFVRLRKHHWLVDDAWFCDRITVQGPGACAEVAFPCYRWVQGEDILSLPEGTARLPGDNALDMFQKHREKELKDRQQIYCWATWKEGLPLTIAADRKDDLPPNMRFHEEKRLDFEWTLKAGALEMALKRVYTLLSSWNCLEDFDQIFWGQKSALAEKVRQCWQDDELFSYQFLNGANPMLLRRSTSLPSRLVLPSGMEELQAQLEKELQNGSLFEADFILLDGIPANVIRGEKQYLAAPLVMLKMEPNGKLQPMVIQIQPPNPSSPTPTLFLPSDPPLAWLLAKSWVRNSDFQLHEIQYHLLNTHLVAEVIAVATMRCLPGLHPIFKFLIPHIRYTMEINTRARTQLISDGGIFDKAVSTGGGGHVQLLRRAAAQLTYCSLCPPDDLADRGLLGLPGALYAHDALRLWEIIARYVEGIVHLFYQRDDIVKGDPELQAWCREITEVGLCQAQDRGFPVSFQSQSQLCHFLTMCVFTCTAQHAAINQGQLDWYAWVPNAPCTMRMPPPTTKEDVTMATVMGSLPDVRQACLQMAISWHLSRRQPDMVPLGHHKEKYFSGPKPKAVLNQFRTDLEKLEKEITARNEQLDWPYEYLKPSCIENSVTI
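Purified human 12hLO at 150 nM in 25 mM Hepes, 0.01% Triton X-100, pH 7.0, preincubated 15 min at room temperature with compound. Reaction started with 40 uM arachidonic acid, 30 min at room temperature. Hydroperoxide measured by Fe-xylenol orange, 573/405 nm absorbance ratio.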
DT40 TDP1 CPT: DT40-hTDP1 cell growth loss with CPT. chicken DT40 Tdp1-/-;hTDP1 cells + 20 nM CPT, ATP luminescence, 48 h. Potency, µM (doses to about 46.2 µM), without a hit: at the highest dose activity change, negative = growth inhibition, usual class: inhibitors. 420,000 compounds, 12% hits. AID 686979; further: potency means the concentration at half of the fitted maximal effect; nearly all actives have a fitted effect of over 55% in size
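Chicken DT40 Tdp1-/- cells stably complemented with human TDP1 were seeded at 400 cells/well in medium containing 20 nM camptothecin, exposed to pin-transferred compounds, and grown at 37 °C for at least 48 hr. Viability was read as ATP luminescence.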
TDP1 cell noCPT: qHTS for Inhibitors of human tyrosyl-DNA phosphodiesterase 1 (TDP1): qHTS in cells in absence of CPT; Potency, µM (series often up to 46.2 µM), inactives show at the top dose activity change, negative = growth inhibition, actives largely listed as inhibitors; DT40 Tdp1-/- hTDP1 cells, no CPT, ATP luminescence, 48 h; 420,000 compounds, 15% hits; further: potency means the concentration at half of the fitted maximal effect; nearly all actives have a fitted effect of over 55% in size
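Stably hTDP1-transfected Tdp1-null chicken DT40 cells were treated with library compounds minus camptothecin and grown for at least 48 hr at 37 °C, after which cellular ATP was quantified by luminescence.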
IL-1B inflam inh: inhibitors of inflammasome signaling (IL-1 beta secretion); THP-1 LPS/ATP IL-1B secretion, AlphaLISA, 16 h; active compounds read low; activity change, % at 57.5 µM; 360,000 compounds, 4.7% hits; AID 743279; in the data active means activity change below about -50%; inconclusive means mostly about -30% to -49%
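Secreted IL-1B measured by AlphaLISA bead assay after 16 h compound exposure of THP-1 cells; compounds (final up to 57.5 uM) added 1 h before LPS (250 ng/mL) and ATP (1.25 mM) stimulation; lower signal means less secretion.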
HT1080-NT tox: kills 2HG-producing HT-1080-NT fibrosarcoma cells; 360,000 compounds, 1.6% hits; Potency, µM (series often up to 46.1 µM), inactives show at the highest dose activity, negative = less viability, hits mostly cytotoxic; HT-1080-NT fibrosarcoma viability, CellTiter-Glo ATP luminescence, 48 h;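 further: NT is the 2HG producing partner of a matched IDH1 knockdown line; potency means the concentration at half of the fitted maximal effect; 0% = DMSO-treated cells and -100% = media-only wells without cells; nearly all actives have a fitted effect of over 55% in size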
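Viability of the 2HG-overproducing fibrosarcoma line after 48 hours of compound exposure at 37 degrees C was determined by luminescence with CellTiter-Glo, and concentration-effect curves were then fitted and categorized.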
HT1080 IDH1KD tx: toxicity to HT-1080 IDH1 knockdown cells (counter line). Potency, µM (titrated, usually from 46.1 µM), for the others: top-dose activity, negative = toxicity, hits mostly cytotoxic. 360,000 compounds, 2% hits. HT-1080 IDH1 knockdown viability, ATP luminescence, 48 h. AID 686971;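 further: potency means the concentration at half of the fitted maximal effect; 0% = DMSO wells and -100% = cell-free medium wells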
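After a 2 h attachment period, IDH1KD HT-1080 cells took pin-transferred compound for 48 h at 37 °C; ATP-based luminescence after 10 min room-temperature reagent incubation reported viability.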
* hit, by the source's call; ? = inconclusive; . = not tested or not shown; [ ] = remark or other dose. The entries come from a sample that favours hits as a whole. Unless noted, the call rests on the fitted dose curve; in most records, active means well fitted curve in the direction sought with a large enough effect; inconclusive means small, poorly fitted or top-dose-only effect, or another doubt; inactive means no such curve, though single readings can be large; an effect the other way counts as inactive or inconclusive. Unless noted, on the % scale 0 is the no-effect control and ±100 the full control effect.

SMILES | ALOX12 inh | DT40 TDP1 CPT | TDP1 cell noCPT | IL-1B inflam inh | HT1080-NT tox | HT1080 IDH1KD tx
COc1cccc(CC(=O)N2CCCN(c3cc(-c4ccc(Br)cc4)[nH]n3)CC2)c1 | -19% | . | . | . | . | .
CCc1ccc(NC(=O)N2CCN(c3ccc(F)cc3)CC2)cc1 | -2% | ? | 26µM* | -20 | -4% | 1%
COc1ccc(CN(C)S(=O)(=O)c2ccc3c(c2)OCCCO3)cc1 | 4% | . | . | . | . | .
CCCN1C(=O)/C(=C/c2ccc3c(c2)OCO3)NC1=S | -58% | -11% | -19% | 3 | -1% | -2%
CCc1cccc(NC(=O)C2CCCN(S(=O)(=O)c3cnc[nH]3)C2)c1 (stereo not drawn) | 0% | -6% | 11% | 23 | -3% | -1%
COc1cc(NC(=O)Cn2nc(C(F)(F)F)c(Br)c2C)cc([N+](=O)[O-])c1 | -6% | 15µM* | 21µM* | -15 | -14% | -9%
CC(C)(C)CC(C)(C)NC(=S)Nc1ccc(S(=O)(=O)N2CCOCC2)cc1 | ? | ? | ? | -71* | ? | ?
CCCCNc1ccc2c3c(cccc13)C(=O)N(CCCC)C2=O | 0% | 26µM* | 21µM* | -22 | ? | ?
COc1ccccc1CCNC(=O)Cn1ccc2cc(S(=O)(=O)N3CCCCCC3)ccc21 | 1% | ? | ? | . | . | .
O=C(CCCc1ccccc1)N1CC(c2noc(COc3ccccc3)n2)C1 | 44% | . | . | . | . | .
Cc1c(CCOC(=O)c2cccc([N+](=O)[O-])c2)sc[n+]1CC(=O)c1ccccc1 | 2% | 8.2µM* | ? | -3 | -3% | -2%
CCCCCn1c(=O)c2ccccc2n2c(=S)[nH]nc12 | 45µM* | -17% | ? | 0 | -8% | 8%
FC(F)(F)c1cccc(CN2CCC(c3cc(-c4cccs4)n[nH]3)CC2)c1 | ? | 8.2µM* | 21µM* | -217* | 7.3µM* | 5.2µM*
COc1cc(CNCCN2CCOCC2)ccc1OCc1ccccc1Cl | ? | ? | 18µM* | -16 | -19% | -16%
COc1cnc(-c2ccccn2)nc1Oc1ccccc1Cl | 8% | ? | ? | 2 | 14% | 1%
Cc1ccc(NC(=O)c2cncc(Br)c2)cc1S(=O)(=O)N(C)C | -6% | ? | 15µM* | -6 | 5% | -1%
CCN1CCN(c2ncc(C(=O)Nc3ccccc3C(=O)OC)c3ccccc23)CC1 | -25% | 23µM* | 16µM* | ? | 21µM* | ?
COC(=O)c1ccc([C@H]2Nc3ccc(S(=O)(=O)Nc4ccc(C)cc4)cc3[C@H]3C=CC[C@H]32)cc1 | ? | 13µM* | 15µM* | . | . | .
Cn1c(=O)c2c(ncn2Cc2ccc(Cl)c(Cl)c2)n(C)c1=O | -2% | 23µM* | 12µM* | -13 | -13% | -21%
Cc1cccc2cc3c(N)c(C(=O)N4CCc5ccccc54)sc3nc12 | ? | 3.7µM* | 2.9µM* | 0 | -29% | ?
CC(=O)Nc1ccc(NC(=O)CN(C)Cc2ccc(C(F)(F)F)cc2)cc1 | -1% | . | . | . | . | .
CCOc1ccccc1Nc1sc(C(=O)c2ccc(Cl)cc2)c(N)c1S(=O)(=O)c1ccccc1 | -12% | -30% | ? | . | . | .
CC(=O)N(CCC1(Cc2ccccc2)CCOC(C)(C)C1)Cc1ccccc1 (stereo not drawn) | -9% | . | . | . | . | .
NS(=O)(=O)c1ccc(NC(=O)COC(=O)C2(c3ccccc3F)CCCC2)cc1 | -15% | ? | ? | -62* | -1% | -13%
COCCNc1nc2cc(C(=O)N3CC[C@H](CO)[C@@H](O)C3)ccc2n1C | 20% | . | . | . | . | .
SMILES | ALOX12 inh | DT40 TDP1 CPT | TDP1 cell noCPT | IL-1B inflam inh | HT1080-NT tox | HT1080 IDH1KD tx
O=C(Nc1oc2ccc(Cl)cc2c(=O)c1-c1ccccc1)c1cccc([N+](=O)[O-])c1 | 0% | . | . | . | . | .
Cc1cccc(N(C(=O)C(F)(F)F)C(C(=O)NC2CCCCC2)c2cccs2)c1 (stereo not drawn) | 4% | -15% | -18% | 13 | -1% | -19%
Cc1nn(C)cc1CN(C)CC1(O)CCCN(Cc2cccc(F)c2F)C1=O (stereo not drawn) | 12% | . | . | . | . | .
COC(=O)c1c(NC(=O)c2ccccc2C(=O)O)sc2c1CCC2 | 49% | -12% | -8% | 5 | -18% | -15%
CCOC(=O)c1c(C)n(-c2ccccc2)c2ccc(O)c(CN(C)C)c12 | 2% | 12µM* | 15µM* | . | ? | ?
CC(C)(C)OC(=O)N1CCC(c2c(C(=O)NCc3cccs3)cnn2-c2ccc(F)cc2F)CC1 | -8% | ? | ? | . | . | .
CCCCn1c(N2CCC(Cc3ccccc3)CC2)nc2c1c(=O)[nH]c(=O)n2C | -21% | 23µM* | 21µM* | ? | ? | ?
CCOc1cc(=O)n2c(c1C(=O)Nc1cc(C)ccc1C)CCCC2 | 43% | . | . | . | . | .
COc1ccc(/C=C/C(=O)c2ccc[nH]2)c(OC)c1OC | 0% | 0% | ? | -29 | 11% | 11%
Cc1ccc(-c2[nH]ncc2C(=O)c2ccc(Br)cc2)c(O)c1 | ? | ? | ? | -82* | ? | ?
COc1cc(CCCN2C(=S)NC[C@@H]2Cc2ccccc2)cc(OC)c1OC | ? | 26µM* | 16µM* | -27 | 8% | 0%
COc1ccc(CNC(=O)COc2cc(O)c3c(c2)OC(C)(C)CC3=O)cc1 | -9% | 33µM* | 0.82µM* | -7 | 4% | 0%
COc1ccc(S(=O)(=O)N2CCCC(C(=O)N3CCN(Cc4ccccc4)CC3)C2)cc1Cl (stereo not drawn) | 0% | 21µM* | 15µM* | ? | -16% | -19%
C=C(C)C1CC=C(C)C(COc2ccc3ccc(=O)oc3c2)C1(C)CCC(=O)OC (stereo not drawn) | -18% | . | . | . | . | .
COc1ccc(C(=O)/C=C/c2cc(C(=O)O)cc3c2OCOC3)c(O)c1 | -24% | ? | 23µM* | -94* | ? | ?
